Experimental findings from PubChem BioAssay (EPA / NIEHS) are described below.

Common to all, as to conditions: mRNA level, 48 h; actives raise or lower the signal
Read-out in assay [1]: Bcl-2 (BAX) gene, BAX (gene 581)
Nature of the assay: LTEA_HepaRG_BAX: Life Technologies and Expression Analysis (LTEA) Assay for Bcl-2 (BAX) gene using HepaRG (AID 2283470). The method in brief:
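Differentiated HepaRG cells exposed 48 h in serum-free induction medium, eight half-log concentrations from 100 uM, in duplicate, 0.5% DMSO vehicle. BAX mRNA by TaqMan qRT-PCR, normalised to ACTB, GAPDH and POLR2A.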

Read-out in assay [2]: adenosine kinase (ADK) gene, ADK (gene 132)
Nature of the assay: LTEA_HepaRG_ADK: Life Technologies and Expression Analysis (LTEA) Assay for adenosine kinase (ADK) gene using HepaRG (AID 2283471). An outline of the steps:
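HepaRG (human liver), 48 h chemical exposure, 8-pt half-log series, top 100 uM, 0.5% DMSO vehicle. Readout: ADK mRNA by qRT-PCR vs housekeeping genes; bidirectional curve fit relative to DMSO baseline.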

Read-out in assay [3]: Alpha-fetoprotein (AFP) gene, AFP (gene 174)
Nature of the assay: LTEA_HepaRG_AFP: Life Technologies and Expression Analysis (LTEA) Assay for Alpha-fetoprotein (AFP) gene using HepaRG (AID 2283472). An outline of the steps:
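Differentiated human HepaRG cells exposed 48 h in serum-free induction medium, 8-point half-log series from 100 uM in 0.5% DMSO, duplicate. AFP mRNA by qRT-PCR, normalized to ACTB, GAPDH, POLR2A; bidirectional fit vs DMSO.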

Read-out in the next assay: BCL2L11 (gene 10018)
Nature of the assay: LTEA_HepaRG_BCL2L11: Life Technologies and Expression Analysis (LTEA) Assay for Bcl-2 (BCL2L11) gene using HepaRG (AID 2283473). The method in brief: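 HepaRG, 48 h exposure, 8-pt half-log series from 100 uM in 0.5% DMSO, duplicates; qRT-PCR (Fluidigm TaqMan) for BCL2L11, housekeeping-normalized; bidirectional curve fit relative to DMSO baseline.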

Read-out in assay [4]: Apolipoprotein A-V (APOA5) gene, APOA5 (gene 116519)
Nature of the assay: LTEA_HepaRG_APOA5: Life Technologies and Expression Analysis (LTEA) Assay for Apolipoprotein A-V (APOA5) gene using HepaRG (AID 2283474). The method in brief: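 HepaRG, 48 h chemical exposure in serum-free induction medium, 8-pt half-log series (top 100 uM), 0.5% DMSO vehicle, duplicates. Readout: APOA5 mRNA by qRT-PCR, housekeeping-normalized; bidirectional fit vs DMSO baseline.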

Read-out in assay [5]: Apoptosis regulator Bcl-2 (Homo sapiens) (UniProt P10415)
Nature of the assay: LTEA_HepaRG_BCL2: Life Technologies and Expression Analysis (LTEA) Assay for Bcl-2 gene using HepaRG (AID 2283475). An outline of the steps: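 Differentiated human HepaRG cells in serum-free induction medium exposed 48 h, in duplicate, to 8-point half-log series from 100 uM in 0.5% DMSO. BCL2 mRNA by qRT-PCR (TaqMan/Fluidigm), normalized to ACTB, GAPDH, POLR2A; bidirectional fit against DMSO.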

Read-out in assay [6]: Bcl-2 (BID) gene, BID (gene 637)
Briefly: LTEA_HepaRG_BID: Life Technologies and Expression Analysis (LTEA) Assay for Bcl-2 (BID) gene using HepaRG (AID 2283476). The method in brief: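 Gene expression by qRT-PCR in HepaRG cells after 48 h exposure, duplicate wells, eight half-log concentrations topping at 100 uM in 0.5% DMSO. Normalized to ACTB, GAPDH, POLR2A; bidirectional fitting relative to DMSO.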

Read-out in the next assay: Caspase-3 (Homo sapiens) (UniProt P42574)
Nature of the assay: LTEA_HepaRG_CASP3: Life Technologies and Expression Analysis (LTEA) Assay for cysteine-aspartic acid protease (CASP3) using HepaRG (AID 2283477). An outline of the steps: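 HepaRG, 48 h exposure, 8 conc. (top 100 uM, half-log steps, duplicate), 0.5% DMSO vehicle; qRT-PCR of CASP3 transcript, housekeeping-normalised (ACTB/GAPDH/POLR2A); bidirectional curve fit vs DMSO baseline.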

Read-out in assay [7]: Cytochrome P450 (CYP24A1), CYP24A1 (gene 1591)
Briefly: LTEA_HepaRG_CYP24A1: Life Technologies and Expression Analysis (LTEA) Assay for Cytochrome P450 (CYP24A1) using HepaRG (AID 2283478). An outline of the steps: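 qRT-PCR read-out: CYP24A1 transcript levels normalized to three housekeeping genes, bidirectional curve fits against 0.5% DMSO baseline. Human HepaRG cells treated 48 h with chemicals at eight concentrations from 100 uM in half-log steps.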

Read-out in assay [8]: Cytochrome P450 (CYP1A2), CYP1A2 (gene 1544)
Briefly: LTEA_HepaRG_CYP1A2: Life Technologies and Expression Analysis (LTEA) Assay for Cytochrome P450 (CYP1A2) using HepaRG (AID 2283479). An outline of the steps: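 HepaRG, 48 h exposure, top 100 uM, half-log 8-pt, 0.5% DMSO vehicle, duplicates. Readout: TaqMan qRT-PCR of CYP1A2 mRNA, housekeeping-normalized (ACTB/GAPDH/POLR2A). Gain/loss fit relative to DMSO baseline.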

Read-out in assay [9]: cysteine-aspartic acid protease (CASP8), CASP8 (gene 841)
Nature of the assay: LTEA_HepaRG_CASP8: Life Technologies and Expression Analysis (LTEA) Assay for cysteine-aspartic acid protease (CASP8) using HepaRG (AID 2283480). An outline of the steps:
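HepaRG, 48 h exposure, duplicate wells; 8 conc, half-log from 100 uM, 0.5% DMSO. Serum-free induction medium. CASP8 mRNA by TaqMan qRT-PCR, norm. ACTB/GAPDH/POLR2A; gain/loss fitted vs DMSO.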

Read-out in assay [10]: Cytochrome P450 (CYP2B6), CYP2B6 (gene 1555)
Nature of the assay: LTEA_HepaRG_CYP2B6: Life Technologies and Expression Analysis (LTEA) Assay for Cytochrome P450 (CYP2B6) using HepaRG (AID 2283481). An outline of the steps: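 Read-out is CYP2B6 mRNA by TaqMan qRT-PCR, normalized to three housekeeping genes and fitted bidirectionally against 0.5% DMSO baseline. Human HepaRG cells received test chemicals for 48 h, top concentration 100 uM, half-log dilutions.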

Read-out in assay [11]: Cytochrome P450 2C19 (Homo sapiens) (UniProt P33261)
Briefly: LTEA_HepaRG_CYP2C19: Life Technologies and Expression Analysis (LTEA) Assay for CYP2C19 using HepaRG (AID 2283482). An outline of the steps: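 HepaRG, 48 h chemical exposure, 8-pt half-log series from 100 uM in 0.5% DMSO, duplicates. Readout: CYP2C19 mRNA by TaqMan qRT-PCR, housekeeping-normalized. Bidirectional fit vs DMSO baseline; phenobarbital 1mM as induction control.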

Read-out in another assay: CYP2C8 (gene 1558)
Briefly: LTEA_HepaRG_CYP2C8: Life Technologies and Expression Analysis (LTEA) Assay for CYP2C8 using HepaRG (AID 2283483). The method in brief: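 CYP2C8 mRNA induction or loss, by qRT-PCR normalized to ACTB/GAPDH/POLR2A, is read in HepaRG cells after 48 h treatment. Concentrations run from 100 uM down in half-log dilutions, with 0.5% DMSO as vehicle and baseline.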

Read-out in the next assay: CYP2C9 (gene 1559)
Briefly: LTEA_HepaRG_CYP2C9: Life Technologies and Expression Analysis (LTEA) Assay for CYP2C9 using HepaRG (AID 2283484). The method in brief:
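Cells plated 48 h, switched to serum-free induction medium, then treated in duplicate for 48 h at eight concentrations (max 100 uM, 0.5% DMSO). RNA then analysed by qRT-PCR for CYP2C9; curves fitted in both directions relative to DMSO.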

Read-out in the next assay: CYP2E1 (gene 1571)
Nature of the assay: LTEA_HepaRG_CYP2E1: Life Technologies and Expression Analysis (LTEA) Assay for CYP2E1 using HepaRG (AID 2283485). An outline of the steps:
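HepaRG cells, plated 48 h, then exposed 48 h in serum-free induction medium to eight half-log concentrations from 100 uM in 0.5% DMSO, duplicate. CYP2E1 mRNA by qRT-PCR, normalized to ACTB/GAPDH/POLR2A; bidirectional fit versus DMSO.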

Read-out in another assay: CYP4A11 (gene 1579)
Briefly: LTEA_HepaRG_CYP4A11: Life Technologies and Expression Analysis (LTEA) Assay for CYP4A11 using HepaRG (AID 2283486). The method in brief:
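CYP4A11 transcript levels were quantified by TaqMan qRT-PCR after HepaRG human liver cells were treated for 48 hours with test chemicals (top 100 uM, half-log dilutions, 0.5% DMSO). Gain or loss of signal was fitted relative to DMSO.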

Read-out in assay [12]: Cytochrome P450 3A4 (Homo sapiens) (UniProt P08684)
Briefly: LTEA_HepaRG_CYP3A4: Life Technologies and Expression Analysis (LTEA) Assay for CYP3A4 using HepaRG (AID 2283487). An outline of the steps:
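CYP3A4 transcript measured by TaqMan qRT-PCR and normalized to three housekeeping genes after 48 h chemical exposure of human HepaRG cells. Top concentration 100 uM, half-log steps, 0.5% DMSO vehicle; gain or loss fitted against DMSO baseline.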

Read-out in assay [13]: DNA damage-inducible transcript 3 (DDIT3), DDIT3 (gene 1649)
Briefly: LTEA_HepaRG_DDIT3: Life Technologies and Expression Analysis (LTEA) Assay for DNA damage-inducible transcript 3 (DDIT3) using HepaRG (AID 2283488). An outline of the steps: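 HepaRG cells, 48 h after plating, exposed 48 h in serum-free induction medium to 8 half-log concentrations up to 100 uM in 0.5% DMSO, in duplicate. DDIT3 mRNA measured by TaqMan qRT-PCR, normalized to ACTB, GAPDH and POLR2A. Fitted bidirectionally against DMSO.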

Read-out in assay [14]: Pro-epidermal growth factor (Homo sapiens) (UniProt P01133)
Briefly: LTEA_HepaRG_EGF: Life Technologies and Expression Analysis (LTEA) Assay for Epidermal growth factor (EGF) using HepaRG (AID 2283489). The method in brief: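 qRT-PCR readout of EGF transcript after 48 h chemical exposure of HepaRG cells; eight concentrations from 100 uM down in half-log steps, duplicate wells, 0.5% DMSO vehicle. Bidirectional curve fitting against DMSO baseline.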

Each structure is given as a SMILES string. The source made the active and inactive calls. The calls were made as follows: active = hit-call score of the fitted dose curve at least 0.9, where 1 is the maximum; inactive = score below 0.9.

Apoptosis regulator Bcl-2 (Homo sapiens), sequence (P10415 whole entry, looked up): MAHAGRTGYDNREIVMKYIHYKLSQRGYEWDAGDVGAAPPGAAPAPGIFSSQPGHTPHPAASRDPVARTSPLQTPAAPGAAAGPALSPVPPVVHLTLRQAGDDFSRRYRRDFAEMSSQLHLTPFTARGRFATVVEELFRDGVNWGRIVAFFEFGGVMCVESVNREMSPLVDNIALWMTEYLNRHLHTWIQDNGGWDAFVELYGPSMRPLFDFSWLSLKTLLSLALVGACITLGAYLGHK
Cytochrome P450 3A4 (Homo sapiens), sequence (P08684 whole entry, looked up): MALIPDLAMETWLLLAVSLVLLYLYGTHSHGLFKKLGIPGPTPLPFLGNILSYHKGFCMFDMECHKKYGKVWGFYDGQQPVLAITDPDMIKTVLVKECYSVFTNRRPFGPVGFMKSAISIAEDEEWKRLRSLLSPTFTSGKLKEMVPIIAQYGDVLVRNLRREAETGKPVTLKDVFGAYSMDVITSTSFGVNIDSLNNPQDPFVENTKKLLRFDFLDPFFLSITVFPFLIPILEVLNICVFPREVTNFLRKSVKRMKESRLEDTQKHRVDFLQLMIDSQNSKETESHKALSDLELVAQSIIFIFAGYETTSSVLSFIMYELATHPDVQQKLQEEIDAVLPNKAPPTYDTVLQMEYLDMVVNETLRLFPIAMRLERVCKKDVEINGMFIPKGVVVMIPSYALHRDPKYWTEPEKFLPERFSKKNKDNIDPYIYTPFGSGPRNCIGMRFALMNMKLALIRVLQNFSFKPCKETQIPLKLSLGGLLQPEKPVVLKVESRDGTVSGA
Caspase-3 (Homo sapiens), sequence (P42574 whole entry, looked up): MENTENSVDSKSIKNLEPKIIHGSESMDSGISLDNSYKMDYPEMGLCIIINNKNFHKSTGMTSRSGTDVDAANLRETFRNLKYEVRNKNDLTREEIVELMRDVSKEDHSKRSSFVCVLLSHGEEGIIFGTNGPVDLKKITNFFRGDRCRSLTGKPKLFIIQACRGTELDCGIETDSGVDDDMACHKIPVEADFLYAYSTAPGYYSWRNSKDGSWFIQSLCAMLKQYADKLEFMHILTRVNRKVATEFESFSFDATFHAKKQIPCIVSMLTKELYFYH
Cytochrome P450 2C19 (Homo sapiens), sequence (P33261 whole entry, looked up): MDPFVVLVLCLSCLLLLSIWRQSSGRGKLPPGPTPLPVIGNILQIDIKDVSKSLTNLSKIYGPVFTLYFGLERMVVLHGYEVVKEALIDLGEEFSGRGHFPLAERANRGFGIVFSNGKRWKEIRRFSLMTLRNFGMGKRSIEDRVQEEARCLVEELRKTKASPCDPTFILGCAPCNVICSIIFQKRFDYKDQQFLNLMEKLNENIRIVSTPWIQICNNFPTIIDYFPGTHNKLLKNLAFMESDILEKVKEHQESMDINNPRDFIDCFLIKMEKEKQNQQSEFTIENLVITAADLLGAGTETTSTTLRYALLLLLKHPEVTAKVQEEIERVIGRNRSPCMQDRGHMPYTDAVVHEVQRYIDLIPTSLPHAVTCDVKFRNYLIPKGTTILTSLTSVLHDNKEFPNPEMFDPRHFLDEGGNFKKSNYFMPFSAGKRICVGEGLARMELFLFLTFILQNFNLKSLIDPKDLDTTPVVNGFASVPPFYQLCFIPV

As to `CCC(C)=NO`, the compound was called inactive (in assay [1]; in assay [2]; in assay [3]; with BCL2L11 (gene 10018); in assay [4]; in assay [5]). Moreover, the compound was called inactive (in assay [6]; with Caspase-3 (Homo sapiens); in [7]; in assay [9]; in assay [10]; in assay [11]). The compound was classed as inactive (in the assay with CYP2C8 (gene 1558); with CYP2C9 (gene 1559); with CYP2E1 (gene 1571); with CYP4A11 (gene 1579); in [12]; in assay [13]). In addition, in assay [14], the result was inactive. Further, the AC50 (in general, the midpoint of the concentration-response curve, whichever way the signal moves) in assay [8] is 49.8 µM (active).
